We go through 29 compounds from PubChem BioAssay (NCATS).

For assay [1], the target named is Cellular tumor antigen p53 (Homo sapiens) (UniProt P04637). Nature of the assay: Primary qHTS for small molecule compounds that upregulate eGFP-tagged delta133p53alpha (in N-terminal) cells. (AID 2060322). Further: nearly all actives have a fitted effect of over 75% in size. Further: potency means the concentration at half of the fitted maximal effect.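 On activation: series mostly up to about 56 µM; 0% = DMSO vehicle and 100% = reference activator.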 Particulars: NCI-H358 eGFP-delta133p53alpha fluorescence, 24 h; activation: active compounds read high. The essentials: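 NCI-H358 cells pre-induced 24 h with 10 ng/ml doxycycline to express N-terminal eGFP-delta133p53alpha, then dosed 24 h at 37C without doxycycline; fixed, Hoechst-stained, GFP intensity by laser scanning cytometry, normalized to DMSO (0%) and 57.5 uM 5-azacytidine (100%).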
Cellular tumor antigen p53 (Homo sapiens), sequence (P04637 whole entry, looked up): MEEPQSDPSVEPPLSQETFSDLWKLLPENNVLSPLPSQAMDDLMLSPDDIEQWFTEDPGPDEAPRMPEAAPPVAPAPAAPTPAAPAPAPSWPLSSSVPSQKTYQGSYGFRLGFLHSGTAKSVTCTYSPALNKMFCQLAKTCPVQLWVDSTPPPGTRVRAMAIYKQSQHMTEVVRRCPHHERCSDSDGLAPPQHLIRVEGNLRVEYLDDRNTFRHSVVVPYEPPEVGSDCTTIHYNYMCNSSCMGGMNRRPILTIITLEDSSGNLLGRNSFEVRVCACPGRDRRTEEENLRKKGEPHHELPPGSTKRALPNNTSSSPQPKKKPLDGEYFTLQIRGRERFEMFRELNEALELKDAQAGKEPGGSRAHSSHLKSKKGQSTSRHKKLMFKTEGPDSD
(In general: Quantitative high-throughput screening tests each substance at several concentrations.)

Assay [2] concerns the target Aldehyde dehydrogenase, mitochondrial (Homo sapiens) (UniProt P05091). Nature of the assay: qHTS for Inhibitors of the Aldehyde Dehydrogenase Family (ALDH2) Validation screens (AID 2061302; active means well fitted inhibition curve with a large enough effect; title and protocol of this record describe different tests;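 further: plate controls were DMSO vehicle for no effect and maximal DPI positive control response for full effect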).
The target in assay [3] is Retinaldehyde dehydrogenase 3 (Homo sapiens) (UniProt P47895). Nature of the assay: qHTS for Inhibitors of the Aldehyde Dehydrogenase Family (ALDH1A3) Validation screen (AID 2061312). Further: on the % scale 0 is the no-effect control and ±100 the full control effect; nearly all actives have a fitted effect of over 45% in size.
In assay [4] the target is Aldehyde dehydrogenase, mitochondrial (Homo sapiens) (UniProt P05091). Nature of the assay: qHTS for Inhibitors of the Aldehyde Dehydrogenase Family (ALDH2) Primary screen (AID 2061308).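 Further: plate controls were vehicle for no effect and reference inhibitor for full effect; nearly all actives have a fitted effect of over 55% in size.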
For assay [5], the target named is Retinaldehyde dehydrogenase 3 (Homo sapiens) (UniProt P47895). Nature of the assay: qHTS for Inhibitors of the Aldehyde Dehydrogenase Family (ALDH1A3) Primary screen (AID 2061315).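 Further: plate controls were DMSO vehicle for no effect and reference inhibitor for full effect.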
Assay [6] in a line: BET inhibitor-based combinations targeting novel dependencies in MECOM-rearranged (r) AML: SET-2 cell line (AID 2202231). Further: nearly all actives have a fitted effect of over 35% in size. Further: potency means the concentration at half of the fitted maximal effect.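 On viability: plate controls were DMSO treated cells for no effect and wells without cells for full effect.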 Particulars: SET-2 AML cells viability, CellTiter-Glo luminescence, 48 h; viability: active compounds read low, concentration not given here. A digest of the protocol:
(§1)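 A 48 hr incubation preceded viability reading by CellTiter-Glo, with 15 min room-temperature development. Dose series had 11 points; normalization used DMSO and empty wells; AUC was computed and mean-centered per line as Z-AUC.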
On the technique in general: ATP-based viability assays read luminescence as a measure of living cells.

Assay [7] in a line: BET inhibitor-based combinations targeting novel dependencies in MECOM-rearranged (r) AML: OCI-AML3 cell line (AID 2202232). Further: nearly all actives have a fitted effect of over 35% in size. Further: potency means the concentration at half of the fitted maximal effect. The note with it: Potency: OCI-AML3 viability. The essentials:
as §1

The nature of assay [8]: BET inhibitor-based combinations targeting novel dependencies in MECOM-rearranged (r) AML: MV-4-11 cell line (AID 2202233). Further: nearly all actives have a fitted effect of over 45% in size. Further: potency means the concentration at half of the fitted maximal effect. A digest of the protocol: (§2)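 Each compound is tested in an 11-point concentration series against 500 seeded cells/well for 48 hr. The luminescent viability signal is normalized to DMSO and blank wells, then reduced to AUC and a cell-line-centred Z-AUC.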

Assay [9] is described as follows: BET inhibitor-based combinations targeting novel dependencies in MECOM-rearranged (r) AML: UCSD-AML1 cell line (AID 2202235).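 Further: series mostly up to about 46 µM; plate controls were DMSO vehicle wells for no effect and blank wells for full effect; nearly all actives have a fitted effect of over 40% in size.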 The essentials: as §2
Assay [10] deals with Aldehyde dehydrogenase, mitochondrial (Homo sapiens) (UniProt P05091). Nature of the assay: qHTS for Inhibitors of the Aldehyde Dehydrogenase Family (ALDH2) Confirmatory screens (AID 2061303; active means well fitted inhibition curve with a large enough effect; title and protocol of this record describe different tests; further: on the % scale 0 is the no-effect control and ±100 the full control effect; nearly all actives have a fitted effect of over 45% in size).
Assay [11] in a line: qHTS for Inhibitors of the Aldehyde Dehydrogenase Family (ALDH1A2, ALDH1A3, ALDH2, ALDH3A1) (AID 2061307). Further: on the % scale 0 is the no-effect control and ±100 the full control effect; nearly all actives have a fitted effect of over 50% in size.
For assay [12], the target named is Retinaldehyde dehydrogenase 3 (Homo sapiens) (UniProt P47895). Nature of the assay: qHTS for Inhibitors of the Aldehyde Dehydrogenase Family (ALDH1A3) Confirmatory screens (AID 2061311). Further: nearly all actives have a fitted effect of over 60% in size. Further: potency means the concentration at half of the fitted maximal effect.
Assay [13] concerns the target Retinal dehydrogenase 2 (Homo sapiens) (UniProt O94788). Nature of the assay: qHTS for Inhibitors of the Aldehyde Dehydrogenase Family (ALDH1A2) Confirmation screens (AID 2061314). Further: nearly all actives have a fitted effect of over 65% in size.
In assay [14] the target is Aldehyde dehydrogenase 1A1 (Homo sapiens) (UniProt P00352). Nature of the assay: qHTS for Inhibitors of the Aldehyde Dehydrogenase Family (ALDH1A1) Confirmatory screens (AID 2061316). Further: on the % scale 0 is the no-effect control and ±100 the full control effect; nearly all actives have a fitted effect of over 65% in size.
Assay [15] can be described thus: BET inhibitor-based combinations targeting novel dependencies in MECOM-rearranged (r) AML: HNT-34 cell line (AID 2202234).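 Further: plate controls were vehicle wells for no effect and cell-free wells for full effect; nearly all actives have a fitted effect of over 35% in size.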 A digest of the protocol: as §2
Assay [16] can be described thus: BET inhibitor-based combinations targeting novel dependencies in MECOM-rearranged (r) AML: AML-191 cell line (AID 2202236;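 further: plate controls were vehicle wells for no effect and wells without cells for full effect; nearly all actives have a fitted effect of over 35% in size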). A digest of the protocol:
as §1

Assay [17] can be described thus: BET inhibitor-based combinations targeting novel dependencies in MECOM-rearranged (r) AML: AML-194 cell line (AID 2202237;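 further: plate controls were vehicle wells for no effect and wells without cells for full effect; nearly all actives have a fitted effect of over 40% in size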). A digest of the protocol:
as §1

Values joined by “and” are separate entries in the source; they are usually repeats but may differ in a detail not shown here. Identical values can stand only once. Records with an inconclusive call do not appear. Unmarked numbers belong to inactive results. Active and inactive are the calls of the source. Unless noted, the call rests on the fitted dose curve; in most records, active means well fitted curve in the direction sought with a large enough effect; inconclusive means small, poorly fitted or top-dose-only effect, or another doubt; inactive means no such curve, though single readings can be large; an effect the other way counts as inactive or inconclusive.

For `Cc1cc(NC2CCCCC2)nc(-n2nc(C)cc2C)n1`, in assay [1], the activation was -20.8%. The Potency entry in assay [2] and in [3] was “inactive” throughout.
Regarding `CC12C(=O)OC(=O)C1(C)C1CCC2O1` (stereo not drawn), the Potency in assay [1] is 1.69 µM (active). Besides, the Potency result in [2] and in assay [3] was “inactive” in each case.
Regarding `NC/C=C/C(=O)O`, in assay [1], the activation was 18.6% and -17.5%. The Potency result in [2] and in assay [3] was “inactive” in each case.
As to `NC(=Nc1ccccc1)NC(=O)c1nc(Cl)c(N)nc1N`, the activation in [1] was -28.9%. Also, the Potency entry in assay [2] and in assay [3] was “inactive” throughout.
As for `CCCCOC(=O)NS(=O)(=O)c1sc(CC(C)C)cc1-c1ccc(Cn2c(CC)nc3c(C)cc(C)nc32)cc1`, the activation in assay [1] was -46.4%. The Potency entry in assay [2] and in assay [3] was “inactive” each time.
Take `CN(C)S(=O)(=O)c1ccc2c(c1)/C(=C/c1cc3c([nH]1)CCCC3)C(=O)N2`: the Potency in [1] was 6.75 µM (active). Moreover, the Potency result in [2] and in [3] was “inactive” throughout.
Take `Fc1ccc([C@@H]2CCNC[C@H]2COc2ccc3c(c2)OCO3)cc1`: the activation in [1] is 28.5% and -0.566% and 41.3%. In addition, the Potency entry in [2] and in assay [3] was “inactive” throughout.
`CCN(CC)CCCCCCCCOC(=O)c1cc(OC)c(OC)c(OC)c1`: in [1], the activation is -40.3%. The Potency result in assay [2] and in [3] was “inactive” throughout.
With `CC(=O)C(C)=O`, the activation in assay [1] is -5.18%. Besides, the Potency entry in assay [2] and in [3] was “inactive” throughout.
With `C=CCNc1ncnc2ccc(Br)cc12`, the activation in assay [1] was -43.6%. The Potency result in [2] and in [3] was “inactive” each time.
`CN1CCN(c2nc3cc(C(F)(F)F)ccc3n3cccc23)CC1`: the activation in assay [1] is -11.1%. Besides, the Potency result in assay [2] and in [3] was “inactive” in each case.
For `COc1ccccc1OCCNCC(O)COc1cccc2[nH]c3ccccc3c12` (stereo not drawn), the activation in [1] is 23.9% and -57.4%. Moreover, the Potency result in assay [2] and in assay [3] was “inactive” throughout.
Regarding `CC[C@H]1OC(=O)[C@H](C)[C@@H](O[C@H]2C[C@@](C)(OC)[C@@H](O)[C@H](C)O2)[C@H](C)[C@@H](O[C@@H]2O[C@H](C)C[C@H](NC)[C@H]2O)[C@](C)(O)C[C@@H](C)CN(C)[C@H](C)[C@@H](O)[C@]1(C)O`, the activation in assay [1] is -4.2%. The Potency entry in [2] and in assay [3] was “inactive” each time.
With `COC(=O)C(N)Cc1ccc(Cl)cc1` (stereo not drawn), the activation in assay [1] is -12%. For the same compound, the Potency result in [2] and in [3] was “inactive” throughout.
Regarding `Nc1ncnc2n[nH]c(Nc3ccc(F)cc3)c12`, the activation in [1] was 1%. In addition, the Potency entry in [2], in assay [4], in [3] and in assay [5] was “inactive” throughout.
As to `CNCCC=C1c2ccccc2CCc2ccccc21`, the activation in [1] was 33%. Also, the Potency entry in assay [2] and in assay [3] was “inactive” each time.
Consider `NCCCCCCCCCCN`, for which the activation in [1] was 28.3%. Also, the Potency result in assay [2] and in assay [3] was “inactive” in each case.
Take `CN(C)CCCN1c2ccccc2Sc2ccc(Cl)cc21`: the activation in assay [1] is -15.3%. Besides, the Potency entry in assay [2] and in assay [3] was “inactive” each time.
For `CC(C)(C)c1ccc(C(O)CCCN2CCC(C(O)(c3ccccc3)c3ccccc3)CC2)cc1` (stereo not drawn), in assay [1], the activation was 5.86% and -0.341%. Further, the Potency entry in assay [2] and in [3] was “inactive” each time.
`O=C1NCN(c2ccccc2)C12CCN(CCCC(c1ccc(F)cc1)c1ccc(F)cc1)CC2`: in assay [1], the activation is -12.6% and -53.2%. Moreover, the Potency entry in assay [2] and in assay [3] was “inactive” in each case.
Regarding `CN1CCN(CCCN2c3ccccc3Sc3ccc(C(F)(F)F)cc32)CC1`, the activation in [1] was -19.8% and -3.33% and -47.4%. Further, the Potency result in [2] and in [9] was “inactive” in each case. Moreover, the Potency in assay [6] is 16.6 µM (active); in [7], 16.6 µM (active); in [8] it was 20.9 µM (active).
Consider `OC[C@H]1O[C@@H](n2cnc3c2NC=NC[C@H]3O)C[C@@H]1O`, for which the activation in [1] was -7.16%. Moreover, the Potency entry in [10], in assay [11], in [4], in [12], in assay [3] and in assay [13] was “inactive” each time. Moreover, the Potency result in assay [5], in [14], in assay [7], in assay [8], in assay [15] and in assay [9] was “inactive” throughout. For the same compound, the Potency entry in assay [16] and in assay [17] was “inactive” throughout.
For the compound `CCC(C)N(C)C(=O)c1cc2ccccc2c(-c2ccccc2Cl)n1` (stereo not drawn), the activation in assay [1] is 12.4% and -31.8%. Also, the Potency entry in assay [2], in assay [3], in [7], in assay [8], in assay [15] and in [9] was “inactive” each time. For the same compound, the Potency result in assay [16] and in [17] was “inactive” in each case. The viability in assay [6] was 102%.
In the case of `O=C(Nc1nc2ccccc2n1CCN1CCOCC1)c1cccc([N+](=O)[O-])c1`, the activation in assay [1] was 5.07% and -24.4%. Besides, the Potency entry in assay [2] and in [15] was “inactive” each time. Also, in assay [6], the viability was 112%.
For `N#Cc1ccc(C(=O)N2CCC3(CC2)N=C(N)c2c(F)ccc(F)c2N3)cn1`, the activation in [1] was 6.21%. In addition, the Potency result in assay [10], in assay [11], in assay [4], in assay [12], in [3] and in assay [13] was “inactive” in each case. Moreover, the Potency result in assay [5] and in [14] was “inactive” throughout.
For `NS(=O)(=O)c1cc2c(cc1Cl)NCNS2(=O)=O`, the activation in assay [1] is -8.47% and 26.3% and -35.3%. Besides, the Potency entry in [2], in assay [3], in assay [7], in assay [8], in assay [15] and in assay [9] was “inactive” in each case. Also, the Potency entry in [16] was “inactive”. Besides, in [6], the viability is 107%.
For the compound `N#Cc1ccc(O[C@@H]2c3ccccc3C[C@H]2N2CCC[C@@H](N)C2)c(Cl)c1`, in [1], the Potency was 30.1 µM (active). For the same compound, the Potency result in [10], in assay [11], in assay [4], in assay [12], in assay [13] and in [5] was “inactive” throughout.
As to `COc1cc(O)c2c(c1)C1OC1C[C@H](O)[C@H](O)C(=O)/C=C\C[C@H](C)OC2=O` (stereo partly drawn), in assay [1], the Potency was 21.3 µM (active). For the same compound, the Potency entry in assay [10], in [11], in assay [4], in [12] and in [3] was “inactive” throughout.
For the compound `COc1cc2c3c(cc4ccccc4c3c1O)NC2=O`, in [1], the activation was -8.93%. Moreover, the Potency entry in assay [10], in assay [11] and in assay [4] was “inactive” each time. Moreover, in assay [12], the Potency was 14.2 µM (active).

For orientation: viability means a read-out of living cells in per cent, often relative to untreated cells.
